ATXN2 expr inh = reduces ATXN2 reporter expression in HEK-293 cells. HEK-293 ATXN2-luciferase reporter, luminescence, 24 h. Potency, µM (doses to about 57 µM), without a hit: at the highest dose activity change, negative = inhibition, hits mostly inhibitors. 0.72% of 360,000 active. AID 1745845; also: % is scaled to controls: 0 for no effect and ±100 for the full control effect; nearly all actives have a fitted effect of over 55% in size
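ATXN2-luciferase reporter cells (luciferase flanked by upstream and downstream ATXN2 gene portions) were treated 24 h at 37 °C with compounds at up to 57 uM. SteadyGlo luminescence gave expression; GF-AFC fluorescence gave viability.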
Nrf2 block = blocks Nrf2 signaling. A549 ARE-Fluc reporter, luciferase luminescence, 18-24 h. Potency, µM (doses to about 46 µM), for inactives: at the top dose activity change, negative = inhibition, hits mostly inhibitors. 2.1% of 360,000 active. AID 504444; also: % is scaled to controls: 0 for no effect and ±100 for the full control effect; nearly all actives have a fitted effect of over 60% in size
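Concentration-response testing used A549 ARE_Fluc cells at 5000 cells/well. Following an 18-24 h compound incubation, viability was read by fluorescence (Ex 405/Em 525) and luciferase output by luminescence.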
Nrf2 ARE act = activators of Nrf2 (ARE) signaling. AREc32 ARE-luciferase reporter (MCF7-derived line), luminescence, 24 h. Potency, µM (series often up to 46.1 µM), inactives show at the highest dose activation, usual class: activators. 0.31% of 410,000 active. AID 624171; also: % of control where 0% means no effect; nearly all actives have a fitted effect of over 65% in size
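Luciferase luminescence (Steady-Glo, 30 min at room temperature) served as the read-out of ARE activation in AREc32 cells treated with compounds for 24 hr at 37 deg C.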
S2 tox = cell viability loss in ATXN counter-screen. AID 651635. S2 cells (HEK-293 line with an ATXN2-luciferase reporter) viability, CellTiter-Fluor protease fluorescence, 24 h. Potency, µM (series often up to 56.7 µM), usual class: cytotoxic. 0.49% of 400,000 active; also: nearly all actives have a fitted effect of over 40% in size
A549 tox = A549 cytotoxicity, counter-screen for Nrf2 inhibitors | A549 ARE-Fluc cells, CellTiter-Fluor viability, 18-24 h | Potency, µM (top dose mostly 46 µM), for inactives: top-dose activity change, negative = cytotoxicity, hits mostly inhibitors | 0.16% of 390,000 active; also: % is scaled to controls: 0 for no effect and ±100 for the full control effect
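A549 ARE_Fluc cells in 5% FBS OPTI-MEM were exposed to compounds in concentration-response for 18-24 h at 37 deg C. Viability was read by CellTiter-Fluor fluorescence (Ex 405/Em 525) after 30 min, before the luciferase read.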
* marks the source's active call; other numbers are inactive results; i = inactive; ? = inconclusive; nt = no result shown; [ ] = remark or other dose. This is a sample that favours compounds with a hit; in the whole collection about 2.9% have one here. Calls follow the shape of the dose curve; as a rule, active = well fitted curve in the direction sought with a large enough effect; inconclusive = small, poorly fitted or top-dose-only effect, or another doubt; inactive = no such curve, though single readings can be large; an effect the other way counts as inactive or inconclusive. Potency is read from the fitted curve at half-maximal effect.

SMILES | ATXN2 expr inh | Nrf2 block | Nrf2 ARE act | S2 tox | A549 tox
CC1(C)OC2OC(C(=O)N/N=C/c3ccccc3F)C3OC(C)(C)OC3C2O1 (stereo unspecified) | 1% | 0% | 0% | i | -3%
O=C(/C=C/c1ccc([N+](=O)[O-])s1)N1CCCCC1 | ? | -2% | ? | ? | -5%
CC(=O)c1cccc(NC(=O)/C=C/c2ccc(S(=O)(=O)N3CCOCC3)cc2)c1 | ? | -25% | 1% | ? | -8%
C=CCOC(=O)c1cn(CC)c2nc(C)ccc2c1=O | -26% | 9% | 0% | i | 1%
Cc1ccc(NC(=O)C2CSC3(C)CCC(=O)N23)cc1S(=O)(=O)N1CCOCC1 (stereo unspecified) | 1% | -8% | -1% | i | 2%
CC(C)Cc1nnc(NC(=O)CCC(=O)NC2CCCCCCC2)s1 | 11% | -2% | -1% | i | -7%
COc1ccc(S(=O)(=O)Nc2cc(C(=O)NC3CCCCCC3)ccc2N2CCOCC2)cc1 | 16% | 18µM* | 3% | i | 1%[1.84 µM]
COc1ccc(-c2nc3c(c(SCC(=O)N4CCCCC4)n2)Cc2cc(C)ccc2O3)cc1 | nt | 3% | 2% | nt | -1%
CCCN1CCN(CCCNC(=O)c2ccccc2NC(=O)C2=C(C)OCCS2)CC1 | 1% | -8% | 0% | i | 4%
CC(=O)Nc1cc[n+](CC(=O)c2ccc(Cl)cc2)cc1 | 2% | 23µM* | 1% | i | -2%
O=C(Nc1ccc(F)cc1)Nc1ccc2snnc2c1 | ? | 23µM* | 0% | i | -24%
CCOC(=O)N1CCN(C(=O)c2cc(COc3cccc(C(C)=O)c3)on2)CC1 | 53% | ? | 7% | i | 0%
O=C1NC[C@@H](CCCCN2C[C@H](Cc3ccc(O)cc3)N(CCc3ccc(O)cc3)C(=O)C2=O)N(CC2CCCCC2)C1=O | -2% | nt | 0% | i | nt
Cn1c(=O)n(C)c2cc([N+](=O)[O-])c(N3CCN(C(=O)c4ccccc4Cl)CC3)cc21 | -29% | ? | 4% | i | -8%
FC(F)(F)c1ccc(C2[C@H]3CN(Cc4cccnc4)[C@H](c4ccccc4)C34CC2(c2cccnc2)C4)cc1 (stereo partly specified) | ? | 26µM* | -1% | ? | ?
COc1ccc2c(C)c(CC(=O)N3CCN(C(=O)C4COc5ccccc5O4)CC3)c(=O)oc2c1C (stereo unspecified) | -3% | 15% | 0% | i | 6%
CC(/C=C/c1ccc(N(C)C)cc1)=N/N=C1/NC(=O)CC(C(=O)Nc2ccc(Cl)cc2)S1 (stereo unspecified) | 26% | ? | 13% | ? | 18µM*
CCOC(=O)c1cnc(-n2cc(C)cn2)nc1Nc1ccccc1OCC | -27% | ? | 0% | i | -8%
Cc1ccc[n+](C(C)C(=O)c2ccc(-c3ccccc3)cc2)c1 (stereo unspecified) | ? | -20% | 0% | i | 0%
CCC(C)[C@H](NC(=O)C1CCC(CNC(=O)[C@@H]2CCCN2C(=O)OC(C)(C)C)CC1)C(=O)O (stereo partly specified) | -30% | 10% | 0% | i | 8%
CCN(CC)S(=O)(=O)c1ccc2c(c1)N(CC(=O)NCCCN1CCN(c3ccccc3F)CC1)C(=O)CO2 | nt | 3% | 5% | nt | -10%
CC(C)Cn1nc(NC(=O)c2cccs2)c2cc3ccccc3nc21 | nt | 16µM* | 0% | nt | 4%
Cc1ccc(-n2cc(CN(C)Cc3ncc[nH]3)c(-c3cccc(C)c3)n2)cc1 | ? | -21% | 4% | ? | -5%
COc1ccc(NC(=O)c2csc(Cc3ccc(Cl)cc3)n2)cc1 | -19% | 9% | 0% | i | 7%
Cc1nc2cc(C)c(C)cc2s1 | -17% | 8% | -1% | i | 2%
SMILES | ATXN2 expr inh | Nrf2 block | Nrf2 ARE act | S2 tox | A549 tox
Cc1ccn2c(Nc3ccccc3C)c(-c3ccccn3)nc2c1 | 4µM* | ? | 2% | nt | ?
CCCNC(=O)c1cc(C)no1 | -1% | 22% | 0% | i | 0%
CCc1cc2c(=O)c(-c3ccc4c(c3)OCCO4)c(C)oc2cc1OS(C)(=O)=O | -24% | 23µM* | 4% | i | ?
CCOC(=O)N1CCC(NC(=O)c2cc3c(-c4ccc(OC)c(OC)c4)nn(C)c3s2)CC1 | -16% | ? | -1% | i | 1%
COc1cc(NC(=O)Cn2nc(-c3ccc(F)cc3)ccc2=O)ccc1-n1cnnn1 | nt | 26µM* | 2% | ? | ?
O=c1oc2cc(O)ccc2s1 | ? | 13µM* | ? | i | 2%
C[C@@H](NC(=O)c1nc[nH]c1C(=O)NCC(=O)OCc1ccccc1)c1ccccc1 | 3% | 11% | -1% | i | 2%
CC1CCN(S(=O)(=O)c2ccc3c4c2CC(=O)N4CC(C)S3)CC1 (stereo unspecified) | ? | 21µM* | 10% | nt | -8%
Clc1ccc2nc(-c3ccco3)c(Cc3ccccc3)n2c1 | -28% | nt | 10µM* | ? | nt
Cc1cccc(NC(=O)CN2CCN(C(=O)CN3C(=O)NC4(CC(C)CC(C)(C)C4)C3=O)CC2)c1C (stereo unspecified) | -15% | 16µM* | 0% | i | -11%
O=C(O)c1cccc(NC(=O)c2cccc(NC(=O)C3CCCO3)c2)c1 (stereo unspecified) | 8.9µM* | -12% | -2% | i | -3%
O=C(C1CCC(CNS(=O)(=O)c2cccc3nsnc23)CC1)N1CC=C(c2ccccc2)CC1 (stereo unspecified) | ? | 21µM* | 0% | i | -11%
CC(=O)Nc1ccc(Nc2cc(N(C)C)c3nonc3c2[N+](=O)[O-])cc1 | -11% | -14% | 0% | ? | -6%
O=S(=O)(Nc1nc2ccccc2nc1NCc1ccco1)c1ccc(Cl)cc1 | -9% | 21µM* | 8% | i | -13%
CCc1nc(N2CCN(C(C)=O)CC2)c2c3c(sc2n1)CC(C(C)(C)C)CC3 (stereo unspecified) | nt | 18µM* | 4% | ? | -6%
COc1ccc(C#Cc2cccc(-c3nc(C(=O)NCc4ccc(Oc5ccccc5)cc4)cc4c3[C@@H](CCO)N(S(=O)C(C)(C)C)C4)c2)cc1OC (stereo partly specified) | ? | nt | 10% | 32µM* | nt
CCn1c(C)nnc1SCC(=O)Nc1ccccc1OC | -5% | -2% | 0% | ? | -6%
O=C(C=Cc1ccccc1)c1cc(Br)ccc1O | -2% | ? | ? | i | 0%
CCOC(=O)N1CCN(C(=O)CN(c2cccc(Cl)c2)S(=O)(=O)c2ccccc2)CC1 | 0% | ? | 0% | i | 10%
O=C(NCC(c1cccs1)N1CCOCC1)c1cc(-c2ccc(F)cc2)nc2ccccc12 (stereo unspecified) | -6% | -15% | 5% | i | 3%
COc1ccc(NS(=O)(=O)c2ccc3[nH]c4c(c3c2)CCCCC4)cc1 | ? | 16µM* | 0% | ? | ?
Cc1ccc(COC(=O)c2nn(C)c(=O)c3ccccc23)cc1 | -16% | 23µM* | 6% | i | -15%

High-throughput results from PubChem.
